The results in this text go back to PMC7862700, “An all-to-all approach to the identification of sequence-specific readers for epigenetic DNA modifications on cytosine”.

Holding throughout (assay): DAPPL (digital affinity profiling via proximity ligation, sequencing); 10 mM Tris-HCl pH 7.5, 50 mM NaCl, 1 mM DTT, 4% glycerol, room temperature, 30 min; GST-TFs on glutathione beads, 16-mer random dsDNA library, 0.1% formaldehyde crosslink after washing; high values mean tight binding
For one test, the target named is T1, FLI1 (Homo sapiens, UniProt Q01543 1-452).
T1 sequence: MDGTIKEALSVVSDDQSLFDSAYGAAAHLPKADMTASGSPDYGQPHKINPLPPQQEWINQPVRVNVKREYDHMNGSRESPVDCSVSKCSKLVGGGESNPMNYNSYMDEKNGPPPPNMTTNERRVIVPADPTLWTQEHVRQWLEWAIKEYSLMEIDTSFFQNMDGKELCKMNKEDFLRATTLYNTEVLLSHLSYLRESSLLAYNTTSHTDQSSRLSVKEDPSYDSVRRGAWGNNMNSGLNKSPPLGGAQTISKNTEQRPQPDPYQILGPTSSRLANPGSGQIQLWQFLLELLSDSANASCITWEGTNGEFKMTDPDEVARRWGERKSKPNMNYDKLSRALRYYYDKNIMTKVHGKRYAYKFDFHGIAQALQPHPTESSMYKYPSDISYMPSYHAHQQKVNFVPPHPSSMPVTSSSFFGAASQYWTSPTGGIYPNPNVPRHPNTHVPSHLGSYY
The following applies: protein: recombinant; tags: N-terminal GST; dsDNA, one strand shown. The method, boiled down:
(§1)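 Yeast served to express human transcription factors as GST fusions, which were then captured on glutathione beads and labelled with DNA barcodes. Pooled with a tag-only sample, they were incubated with 200 nmole of a 16-mer random double-stranded DNA library for 30 min at room temperature in Tris/NaCl/DTT/glycerol buffer, washed, crosslinked with 0.1% formaldehyde, ligated by proximity, amplified by PCR and sequenced. Dividing each hexamer's read frequency for a factor by its frequency for the tag-only sample gives the binding signal.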

The next test has as its target T2, ELK1 (Homo sapiens, UniProt P19419 1-428).
T2 sequence: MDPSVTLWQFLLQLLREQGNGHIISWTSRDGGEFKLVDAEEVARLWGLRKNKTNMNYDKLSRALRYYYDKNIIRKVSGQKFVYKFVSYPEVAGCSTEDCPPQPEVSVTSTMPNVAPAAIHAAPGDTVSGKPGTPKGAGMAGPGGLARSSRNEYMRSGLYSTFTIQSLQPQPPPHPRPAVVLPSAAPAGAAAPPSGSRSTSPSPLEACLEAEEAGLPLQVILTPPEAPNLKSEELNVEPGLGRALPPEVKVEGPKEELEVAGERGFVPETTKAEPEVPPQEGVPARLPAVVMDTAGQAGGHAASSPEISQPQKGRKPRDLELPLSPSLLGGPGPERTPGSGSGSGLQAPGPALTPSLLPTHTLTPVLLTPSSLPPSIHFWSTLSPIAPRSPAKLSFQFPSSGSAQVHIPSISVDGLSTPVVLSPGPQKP
The following applies: protein: recombinant; tags: N-terminal GST; dsDNA, one strand shown. An outline of the steps: as §1

Another test concerns the target T3, GABPA (Homo sapiens, UniProt Q06546 1-454).
T3 sequence: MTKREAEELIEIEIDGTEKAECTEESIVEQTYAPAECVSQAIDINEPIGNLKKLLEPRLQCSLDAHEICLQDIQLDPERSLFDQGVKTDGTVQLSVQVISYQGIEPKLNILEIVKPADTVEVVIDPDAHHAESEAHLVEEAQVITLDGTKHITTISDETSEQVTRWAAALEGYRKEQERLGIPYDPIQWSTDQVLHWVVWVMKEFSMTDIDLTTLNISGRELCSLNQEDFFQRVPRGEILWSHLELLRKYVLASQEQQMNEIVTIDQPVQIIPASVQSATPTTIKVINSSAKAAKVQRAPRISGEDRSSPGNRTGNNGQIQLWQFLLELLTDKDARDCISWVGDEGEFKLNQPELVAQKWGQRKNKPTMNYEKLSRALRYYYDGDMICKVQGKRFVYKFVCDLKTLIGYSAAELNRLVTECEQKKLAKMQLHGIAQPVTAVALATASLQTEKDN
The note with it: protein: recombinant; tags: N-terminal GST; dsDNA, one strand shown. An outline of the steps: as §1

The next test addresses T4, ERG (Homo sapiens, UniProt P11308 1-479).
T4 sequence: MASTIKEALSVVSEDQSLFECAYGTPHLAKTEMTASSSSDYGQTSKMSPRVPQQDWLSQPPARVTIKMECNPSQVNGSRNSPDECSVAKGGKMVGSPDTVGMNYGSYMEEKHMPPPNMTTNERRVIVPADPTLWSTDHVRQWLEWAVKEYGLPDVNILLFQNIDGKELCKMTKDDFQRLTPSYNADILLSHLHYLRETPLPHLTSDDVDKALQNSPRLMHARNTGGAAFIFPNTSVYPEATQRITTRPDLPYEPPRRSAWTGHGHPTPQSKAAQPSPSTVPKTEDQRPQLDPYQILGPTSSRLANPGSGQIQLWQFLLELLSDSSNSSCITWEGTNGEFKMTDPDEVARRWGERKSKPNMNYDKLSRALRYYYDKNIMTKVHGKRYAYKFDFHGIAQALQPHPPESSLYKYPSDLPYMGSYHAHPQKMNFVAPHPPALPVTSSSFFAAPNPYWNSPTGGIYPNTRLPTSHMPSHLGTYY
The note with it: protein: recombinant; tags: N-terminal GST; dsDNA, one strand shown. The method, boiled down:
as §1

Another test addresses ELF1 (Homo sapiens, UniProt P32519 1-619). The following applies: protein: recombinant; tags: N-terminal GST; dsDNA, one strand shown. An outline of the steps:
as §1

The target in the next test is T5, EHF (Homo sapiens, UniProt Q9NZC4 1-300).
T5 sequence: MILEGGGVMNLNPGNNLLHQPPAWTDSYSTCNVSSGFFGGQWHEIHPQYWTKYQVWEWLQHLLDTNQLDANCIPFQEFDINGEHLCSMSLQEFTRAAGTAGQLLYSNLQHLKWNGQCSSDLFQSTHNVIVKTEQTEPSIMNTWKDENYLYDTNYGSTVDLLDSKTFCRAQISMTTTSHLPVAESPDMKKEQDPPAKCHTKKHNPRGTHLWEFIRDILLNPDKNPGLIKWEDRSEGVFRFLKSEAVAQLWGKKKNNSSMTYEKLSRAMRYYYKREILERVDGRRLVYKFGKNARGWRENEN
The note with it: protein: recombinant; tags: N-terminal GST; dsDNA, one strand shown. An outline of the steps: as §1

For a further test, the target named is SPI1 (Homo sapiens, UniProt P17947 1-270). The note with it: protein: recombinant; tags: N-terminal GST; dsDNA, one strand shown. An outline of the steps: as §1
The target in a further test is SPIB (Homo sapiens, UniProt Q01892 1-262). The note with it: protein: recombinant; tags: N-terminal GST; dsDNA, one strand shown. The method, boiled down: as §1
In the next test the target is T6, ELK3 (Homo sapiens, UniProt P41970 1-407).
T6 sequence: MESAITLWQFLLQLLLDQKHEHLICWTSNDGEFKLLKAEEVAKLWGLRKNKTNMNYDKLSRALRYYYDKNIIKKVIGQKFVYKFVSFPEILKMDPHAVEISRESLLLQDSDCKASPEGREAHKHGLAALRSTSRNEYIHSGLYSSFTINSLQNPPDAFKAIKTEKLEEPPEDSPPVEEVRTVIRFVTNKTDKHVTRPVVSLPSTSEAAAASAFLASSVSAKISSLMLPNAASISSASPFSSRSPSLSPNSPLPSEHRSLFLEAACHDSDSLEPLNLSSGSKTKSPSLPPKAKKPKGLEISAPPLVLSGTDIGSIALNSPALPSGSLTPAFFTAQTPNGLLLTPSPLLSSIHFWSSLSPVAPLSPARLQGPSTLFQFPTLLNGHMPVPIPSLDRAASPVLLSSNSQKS
The note with it: protein: recombinant; tags: N-terminal GST; dsDNA, one strand shown. An outline of the steps:
as §1

For another test, the target named is T7, FEV (Homo sapiens, UniProt Q99581 1-238).
T7 sequence: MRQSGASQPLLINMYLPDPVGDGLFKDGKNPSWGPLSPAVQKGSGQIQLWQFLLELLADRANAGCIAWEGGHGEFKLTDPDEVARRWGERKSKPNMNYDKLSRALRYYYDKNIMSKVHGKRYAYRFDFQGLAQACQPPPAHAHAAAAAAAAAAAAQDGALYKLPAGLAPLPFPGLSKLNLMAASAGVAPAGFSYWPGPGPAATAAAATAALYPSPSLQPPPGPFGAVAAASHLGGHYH
The following applies: protein: recombinant; tags: N-terminal GST; dsDNA, one strand shown. The method, boiled down: as §1

A further test has as its target ETV5 (Homo sapiens, UniProt P41161 1-510). The note with it: protein: recombinant; tags: N-terminal GST; dsDNA, one strand shown. The method, boiled down:
as §1

A further test deals with HSF1 (Homo sapiens, UniProt Q00613 1-529). The following applies: protein: recombinant; tags: N-terminal GST; chain copies: 3; dsDNA, one strand shown. The method, boiled down:
as §1

Another test addresses T8, SPIC (Homo sapiens, UniProt Q8N5J4 1-248).
T8 sequence: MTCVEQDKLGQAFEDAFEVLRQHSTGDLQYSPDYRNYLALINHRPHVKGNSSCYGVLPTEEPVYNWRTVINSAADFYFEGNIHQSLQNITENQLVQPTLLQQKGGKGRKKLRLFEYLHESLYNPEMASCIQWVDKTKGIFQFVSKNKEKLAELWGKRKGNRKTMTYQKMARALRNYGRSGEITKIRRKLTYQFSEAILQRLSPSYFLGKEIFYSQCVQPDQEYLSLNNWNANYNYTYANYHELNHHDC
The note with it: protein: recombinant; tags: N-terminal GST; dsDNA, one strand shown. An outline of the steps:
as §1

Another test deals with ELF4 (Homo sapiens, UniProt Q99607 1-663). The note with it: protein: recombinant; tags: N-terminal GST; dsDNA, one strand shown. An outline of the steps: as §1
A further test deals with T9, ELK4 (Homo sapiens, UniProt P28324-2 1-405).
T9 sequence: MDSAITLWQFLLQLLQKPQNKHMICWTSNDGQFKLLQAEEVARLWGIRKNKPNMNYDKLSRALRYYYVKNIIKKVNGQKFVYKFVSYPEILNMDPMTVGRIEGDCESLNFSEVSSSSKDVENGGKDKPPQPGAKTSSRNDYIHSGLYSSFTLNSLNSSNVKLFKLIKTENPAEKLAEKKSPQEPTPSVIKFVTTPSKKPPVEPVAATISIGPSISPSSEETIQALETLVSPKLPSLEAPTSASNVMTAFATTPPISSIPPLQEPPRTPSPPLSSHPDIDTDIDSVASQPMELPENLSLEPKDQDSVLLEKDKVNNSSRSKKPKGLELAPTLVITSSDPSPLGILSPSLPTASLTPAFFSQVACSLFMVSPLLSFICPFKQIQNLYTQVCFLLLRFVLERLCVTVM
The following applies: protein: recombinant; tags: N-terminal GST; dsDNA, one strand shown. The method, boiled down: as §1

For the next test, the target named is T10, ETV2 (Homo sapiens, UniProt O00321 1-342).
T10 sequence: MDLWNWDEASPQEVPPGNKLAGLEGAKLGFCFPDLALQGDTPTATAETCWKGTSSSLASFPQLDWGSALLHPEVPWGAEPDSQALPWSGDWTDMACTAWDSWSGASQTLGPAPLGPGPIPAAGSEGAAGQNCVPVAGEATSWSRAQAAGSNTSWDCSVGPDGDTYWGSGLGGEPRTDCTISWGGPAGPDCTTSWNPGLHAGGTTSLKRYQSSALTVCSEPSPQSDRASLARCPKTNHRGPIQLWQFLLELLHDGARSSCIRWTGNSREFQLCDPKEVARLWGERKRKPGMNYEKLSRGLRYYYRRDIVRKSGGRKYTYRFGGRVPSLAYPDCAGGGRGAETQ
The following applies: protein: recombinant; tags: N-terminal GST; dsDNA, one strand shown. The method, boiled down: as §1

For a further test, the target named is CRX (Homo sapiens, UniProt O43186 1-299). The note with it: protein: recombinant; tags: N-terminal GST; dsDNA, one strand shown. An outline of the steps:
as §1

The next test has as its target ETV1 (Homo sapiens, UniProt P50549 1-477). The note with it: protein: recombinant; tags: N-terminal GST; dsDNA, one strand shown. The method, boiled down: as §1

CRX, sequence (O43186 whole entry): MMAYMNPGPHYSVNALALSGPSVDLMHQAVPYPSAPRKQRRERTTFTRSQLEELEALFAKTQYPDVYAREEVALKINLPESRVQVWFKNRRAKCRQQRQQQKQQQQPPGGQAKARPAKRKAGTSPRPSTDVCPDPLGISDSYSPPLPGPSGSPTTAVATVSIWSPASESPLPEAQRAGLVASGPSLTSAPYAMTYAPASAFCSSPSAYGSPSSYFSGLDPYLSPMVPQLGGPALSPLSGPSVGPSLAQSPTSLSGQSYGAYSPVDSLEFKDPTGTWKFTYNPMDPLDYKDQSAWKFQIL
ETV5, sequence (P41161 whole entry): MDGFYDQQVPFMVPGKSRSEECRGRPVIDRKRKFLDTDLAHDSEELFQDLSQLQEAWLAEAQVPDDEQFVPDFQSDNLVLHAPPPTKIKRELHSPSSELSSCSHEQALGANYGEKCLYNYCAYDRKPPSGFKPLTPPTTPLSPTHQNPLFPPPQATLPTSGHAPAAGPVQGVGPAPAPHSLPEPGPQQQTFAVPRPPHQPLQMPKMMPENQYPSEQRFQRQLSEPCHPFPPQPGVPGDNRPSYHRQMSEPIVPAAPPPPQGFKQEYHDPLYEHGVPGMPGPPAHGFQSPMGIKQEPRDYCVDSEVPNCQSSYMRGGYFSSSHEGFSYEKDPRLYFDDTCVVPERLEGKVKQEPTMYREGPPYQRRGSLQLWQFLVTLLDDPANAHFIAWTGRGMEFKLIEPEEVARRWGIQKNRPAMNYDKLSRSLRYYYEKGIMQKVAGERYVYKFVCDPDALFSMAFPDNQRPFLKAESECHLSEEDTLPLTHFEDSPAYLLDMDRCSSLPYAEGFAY
HSF1, sequence (Q00613 whole entry): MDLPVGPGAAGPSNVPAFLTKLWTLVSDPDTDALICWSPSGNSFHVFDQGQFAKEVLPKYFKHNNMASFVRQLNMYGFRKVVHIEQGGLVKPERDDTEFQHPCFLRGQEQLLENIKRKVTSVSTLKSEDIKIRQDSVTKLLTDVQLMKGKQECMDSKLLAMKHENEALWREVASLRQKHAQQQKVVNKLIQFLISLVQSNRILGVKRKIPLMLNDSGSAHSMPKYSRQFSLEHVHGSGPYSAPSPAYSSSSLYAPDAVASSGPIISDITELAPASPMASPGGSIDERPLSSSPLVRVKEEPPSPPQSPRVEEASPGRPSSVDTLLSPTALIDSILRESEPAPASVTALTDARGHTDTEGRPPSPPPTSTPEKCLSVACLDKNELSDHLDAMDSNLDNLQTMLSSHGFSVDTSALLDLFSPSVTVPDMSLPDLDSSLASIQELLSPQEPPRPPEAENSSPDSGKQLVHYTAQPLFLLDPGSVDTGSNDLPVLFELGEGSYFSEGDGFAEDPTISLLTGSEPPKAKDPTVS
ETV1, sequence (P50549 whole entry): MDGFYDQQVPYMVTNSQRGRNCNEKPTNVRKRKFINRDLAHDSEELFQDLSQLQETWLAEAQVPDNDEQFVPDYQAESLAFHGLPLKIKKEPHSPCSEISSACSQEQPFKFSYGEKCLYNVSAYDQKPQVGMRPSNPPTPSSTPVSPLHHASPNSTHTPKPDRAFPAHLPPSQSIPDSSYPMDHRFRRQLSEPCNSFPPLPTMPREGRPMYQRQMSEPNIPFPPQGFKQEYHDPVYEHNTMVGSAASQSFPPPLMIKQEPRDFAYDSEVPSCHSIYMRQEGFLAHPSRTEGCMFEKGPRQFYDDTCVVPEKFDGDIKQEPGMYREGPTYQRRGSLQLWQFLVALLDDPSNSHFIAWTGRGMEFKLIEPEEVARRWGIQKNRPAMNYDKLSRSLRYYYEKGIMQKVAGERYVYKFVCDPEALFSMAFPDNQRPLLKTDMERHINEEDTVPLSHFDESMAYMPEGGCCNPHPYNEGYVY
ELF4, sequence (Q99607 whole entry): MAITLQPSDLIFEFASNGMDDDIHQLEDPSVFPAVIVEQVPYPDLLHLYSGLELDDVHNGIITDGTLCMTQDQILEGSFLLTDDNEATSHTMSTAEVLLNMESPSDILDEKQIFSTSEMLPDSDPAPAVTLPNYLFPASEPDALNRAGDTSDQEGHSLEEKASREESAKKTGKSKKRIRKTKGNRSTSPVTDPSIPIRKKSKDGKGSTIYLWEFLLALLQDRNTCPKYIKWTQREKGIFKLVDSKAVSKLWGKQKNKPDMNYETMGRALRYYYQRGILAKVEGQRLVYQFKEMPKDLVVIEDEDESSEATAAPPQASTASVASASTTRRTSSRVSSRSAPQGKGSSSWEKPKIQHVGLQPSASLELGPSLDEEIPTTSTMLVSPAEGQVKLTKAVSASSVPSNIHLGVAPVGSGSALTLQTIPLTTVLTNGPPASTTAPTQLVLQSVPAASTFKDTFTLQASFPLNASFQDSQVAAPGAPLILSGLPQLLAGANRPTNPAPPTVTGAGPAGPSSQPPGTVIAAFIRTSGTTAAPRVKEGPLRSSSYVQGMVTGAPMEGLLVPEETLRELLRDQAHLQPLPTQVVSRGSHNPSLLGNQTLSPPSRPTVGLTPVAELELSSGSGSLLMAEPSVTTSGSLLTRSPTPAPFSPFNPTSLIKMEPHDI
ELF1, sequence (P32519 whole entry): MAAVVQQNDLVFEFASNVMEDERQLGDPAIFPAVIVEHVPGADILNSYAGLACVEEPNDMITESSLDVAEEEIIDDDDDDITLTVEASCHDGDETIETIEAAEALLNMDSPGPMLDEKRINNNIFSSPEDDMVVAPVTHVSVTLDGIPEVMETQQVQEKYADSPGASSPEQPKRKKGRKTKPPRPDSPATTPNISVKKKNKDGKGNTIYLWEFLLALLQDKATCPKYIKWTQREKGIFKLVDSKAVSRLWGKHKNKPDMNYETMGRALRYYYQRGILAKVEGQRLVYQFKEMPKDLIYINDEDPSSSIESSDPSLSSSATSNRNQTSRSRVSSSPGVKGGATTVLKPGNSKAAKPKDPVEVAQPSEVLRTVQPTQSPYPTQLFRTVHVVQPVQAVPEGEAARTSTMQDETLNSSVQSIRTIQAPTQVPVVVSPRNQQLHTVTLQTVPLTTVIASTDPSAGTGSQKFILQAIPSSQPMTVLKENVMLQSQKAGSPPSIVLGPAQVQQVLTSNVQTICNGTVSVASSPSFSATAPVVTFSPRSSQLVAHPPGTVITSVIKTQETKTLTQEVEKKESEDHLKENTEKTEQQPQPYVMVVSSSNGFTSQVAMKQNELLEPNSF
SPIB, sequence (Q01892 whole entry): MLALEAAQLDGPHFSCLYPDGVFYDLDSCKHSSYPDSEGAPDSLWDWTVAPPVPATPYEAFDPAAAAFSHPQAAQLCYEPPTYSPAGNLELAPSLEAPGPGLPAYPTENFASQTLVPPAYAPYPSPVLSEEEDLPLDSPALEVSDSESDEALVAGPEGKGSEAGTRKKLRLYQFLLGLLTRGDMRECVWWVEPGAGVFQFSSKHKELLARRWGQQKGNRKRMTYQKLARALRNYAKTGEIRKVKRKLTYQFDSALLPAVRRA

Regarding ATCATA, the binding signal in the test with FLI1 was 1.07 fold enrichment (6-mer frequency, TF over GST control); with ELK1, 1.06 fold enrichment (6-mer frequency, TF over GST control); with GABPA, 1.16 fold enrichment (6-mer frequency, TF over GST control); with ERG, 1.05 fold enrichment (6-mer frequency, TF over GST control); with ELF1, 1.12 fold enrichment (6-mer frequency, TF over GST control); in the test with EHF, 1.03 fold enrichment (6-mer frequency, TF over GST control). Moreover, the binding signal with SPI1 is 1.05 fold enrichment (6-mer frequency, TF over GST control); with SPIB it was 1.18 fold enrichment (6-mer frequency, TF over GST control); with ELK3, 1.09 fold enrichment (6-mer frequency, TF over GST control); with FEV it was 1.07 fold enrichment (6-mer frequency, TF over GST control); with ETV5, 1.09 fold enrichment (6-mer frequency, TF over GST control); with HSF1 it was 1.16 fold enrichment (6-mer frequency, TF over GST control). Further, the binding signal with SPIC was 1.04 fold enrichment (6-mer frequency, TF over GST control); in the test with ELF4, 1.08 fold enrichment (6-mer frequency, TF over GST control); with ELK4, 1.08 fold enrichment (6-mer frequency, TF over GST control); in the test with ETV2, 1.16 fold enrichment (6-mer frequency, TF over GST control); in the test with CRX, 1.39 fold enrichment (6-mer frequency, TF over GST control); with ETV1 it was 1.08 fold enrichment (6-mer frequency, TF over GST control).
